PubChem BioAssay (Tox21)
Values joined by “and” are separate entries in the source; they are usually repeats but may differ in a detail not shown here. Identical values can stand only once. Inconclusive results are not listed. Where a structure was tested more than once in an assay, its records may differ in their call. Active and inactive are the calls of the source. Unless noted, the call rests on the fitted dose curve; in most records, active means well fitted curve in the direction sought with a large enough effect in the repeat runs; inconclusive means weak or mixed curves; inactive means no such curve, though single readings can be large; an effect the other way counts as inactive or inconclusive.

Legend:
[1] = qHTS assay to identify small molecule antagonists of the androgen receptor (AR) signaling pathway using the MDA cell line in the presence of 0.5 nM R1881 - cell viability counter screen (AID 1259242); further: nearly all actives have a fitted effect of over 45% in size; further: potency means the concentration at half of the fitted maximal effect
Method in brief: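 Human breast carcinoma MDA-kb2 cells, cultured without CO2, receive compounds alongside 0.5 nM (final) R1881 agonist. After 16 hr at 37C, viability is taken as live-cell protease signal.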

[2] = qHTS assay to identify small molecule HDAC inhibitors (AID 1259364);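 further: wild-type HCT-116 cells with endogenous class I/II HDAC activity; top concentration of the series differs between compounds; nearly all actives have a fitted effect of over 45% in size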
Method in brief: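 After a 2 hr compound incubation (37C, 5% CO2), HCT-116 cells seeded at 1,500/well the day before received HDAC-Glo reagent; signal read as luminescence after 30 min at room temperature.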

[3] = qHTS assay to identify small molecule HDAC inhibitors - cell viability counter screen (AID 1259365); further: series mostly up to about 92 µM; nearly all actives have a fitted effect of over 50% in size
Method in brief: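 CellTiter-Glo luminescence (30 min, room temperature) reported viability after a 2 h compound exposure at 37 C. Cells: wild-type HCT-116, 1,500 per well, seeded the night before.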

[4] = qHTS assay to identify small molecule agonists of the sonic hedgehog signaling (Shh) pathway - cell viability counter screen (AID 1259366); further: nearly all actives have a fitted effect of over 50% in size; further: potency means the concentration at half of the fitted maximal effect
Method in brief: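 Cytotoxicity counter screen: CellTiter-Fluor reagent added after 23 h compound exposure, then 1 h at 37C and fluorescence read. Cells were 3T3 Gli1-Luc, seeded 2,000 per well and dosed 4 h post-plating.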

[5] = qHTS assay to identify small molecule antagonists of the sonic hedgehog signaling (Shh) pathway - cell viability counter screen (AID 1259367); further: nearly all actives have a fitted effect of over 55% in size; further: potency means the concentration at half of the fitted maximal effect
Method in brief: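 Viability was read by CellTiter-Fluor fluorescence in the same wells, reagent added 23 hr into compound treatment and incubated 1 hr at 37C. The 3T3 Gli1-Luc reporter cells (2,000/well) received conditioned medium after compound and ran 24 hr.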

[6] = qHTS assay to identify small molecule agonists of the sonic hedgehog signaling (Shh) pathway (AID 1259368; calls by dose curve;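 further: NIH/3T3-derived 3T3Gli1-Luc cells carrying a stable Gli1-driven firefly luciferase reporter; series mostly up to about 92 µM; nearly all actives have a fitted effect of over 15% in size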)
Method in brief: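 Stable NIH/3T3 Gli1-Luc reporter clone; 24 hr cpd exposure after a 4 hr settling period; luminescence endpoint.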

[7] = qHTS assay to identify small molecule antagonists of the sonic hedgehog signaling (Shh) pathway (AID 1259369; calls by dose curve; further: nearly all actives have a fitted effect of over 45% in size; further: potency means the concentration at half of the fitted maximal effect)
Method in brief: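 Gli1 transcriptional reporter (firefly Luc) in NIH/3T3 background, conditioned-medium activated. 24hr exposure, luminescence endpoint.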

[8] = qHTS assay to identify small molecule agonists of the androgen receptor (AR) signaling pathway in the presence of an antagonist - cell viability counter screen (AID 1259379); further: nearly all actives have a fitted effect of over 25% in size; further: potency means the concentration at half of the fitted maximal effect;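 on activity change, negative = cytotoxicity: MDA-kb2 human breast cancer cells carrying an MMTV luciferase reporter; series mostly up to about 92 µM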
Method in brief: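 Counter screen for cell viability run in parallel with the AR agonist-mode luciferase assay. MDA-kb2 cells were co-treated with nilutamide (3.0uM final) and compounds, then incubated 16 hr at 37C, and CellTiter-Fluor fluorescence was measured.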

[9] = qHTS assay to identify small molecule agonists of the estrogen receptor beta (ER-beta) signaling pathway - cell viability counter screen (AID 1259380); further: nearly all actives have a fitted effect of over 30% in size; further: potency means the concentration at half of the fitted maximal effect
Method in brief: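 In this qHTS counter screen, HEK293T cells carrying an ER-beta/UAS beta-lactamase reporter, grown in 2% charcoal-stripped FBS, received compound for 16 hr; ATP-based CellTiter-Glo luminescence was then read after 30 min at room temperature.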

[10] = qHTS assay to identify small molecule antagonists of the estrogen receptor beta (ER-beta) signaling pathway - cell viability counter screen (AID 1259382); further: nearly all actives have a fitted effect of over 55% in size; further: potency means the concentration at half of the fitted maximal effect;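 on activity change, negative = cytotoxicity: HEK293T cells carrying ER-beta-UAS-bla reporter stimulated with estradiol; series mostly up to about 92 µM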
Method in brief: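 HEK293T ER-beta-UAS-bla, 2% charcoal-stripped FBS; compounds + 1nM E2 16 hr 37C; CellTiter-Glo luminescence, 30 min RT.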

[11] = qHTS assay to identify small molecule agonists or antagonists of the thyroid stimulating hormone receptor (TSHR) signaling pathway - wild type cell line counter screen (AID 1259384; calls by dose curve)
Method in brief: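 Counter screen in untransfected Hek293: compounds (15-point titration, triplicate) plus phosphodiesterase inhibitor Ro20-1724 added after 18 h plating; 30 min RT. Intracellular cAMP via competitive d2/cryptate immunoassay, 1 h incubation.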

[12] = target: Thyrotropin receptor (Homo sapiens) (UniProt P16473); experiment: qHTS assay to identify small molecule antagonists of the thyroid stimulating hormone receptor (TSHR) signaling pathway (AID 1259385; calls by dose curve; further: nearly all actives have a fitted effect of over 20% in size)
Method in brief: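 Antagonist mode: compound-treated TSHR-expressing HEK293 cells were stimulated with 1.5 ng/mL TSH (final) in presence of Ro20-1724 for 30 min at RT. HTRF cAMP detection after 1 h; each compound tested at 15 concentrations, triplicate.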

[13] = qHTS assay to identify small molecule agonists of the estrogen receptor alpha (ER-alpha) signaling pathway in the presence of an antagonist - cell viability counter screen (AID 1259386);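 further: cells exposed to compounds for 22 h at 37 °C before the viability read; nearly all actives have a fitted effect of over 30% in size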; further: potency means the concentration at half of the fitted maximal effect; on activity change, negative = cytotoxicity: series mostly up to about 92 µM
Method in brief: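 Steps: 5-day stripped-FBS culture; seed and incubate 24hr; add ICI-182,780 (10.0nM final); pin 15-point compound titration; incubate 22hr at 37C; add CellTiter-Fluor at 21hr; read fluorescence.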

[14] = target: Estrogen receptor beta (Homo sapiens) (UniProt Q92731); experiment: qHTS assay to identify small molecule agonists of the estrogen receptor beta (ER-beta) signaling pathway (AID 1259377; active means well fitted activation curve with a large enough effect in the signal ratio in the repeat runs, not every such curve was filed as active; the % refers to the signal ratio; further: potency means the concentration at half of the fitted maximal effect)
Method in brief: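 Ratiometric beta-lactamase FRET read-out came after 2 h substrate loading at room temperature. It followed 16 h compound treatment at 37C of GripTite HEK293T cells carrying a UAS-bla reporter, plated in 2% charcoal-stripped FBS medium.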

[15] = target: Estrogen receptor (Homo sapiens) (UniProt P03372); experiment: qHTS assay to identify small molecule agonists of the estrogen receptor alpha (ER-alpha) signaling pathway in the presence of an antagonist (AID 1259383; calls by dose curve; further: top concentration of the series differs between compounds; nearly all actives have a fitted effect of over 15% in size)
Method in brief: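 ER-alpha agonism measured under antagonist challenge: 10.0nM ICI-182,780 (final) plus compound, 15 concentrations, 22hr, VM7Luc4E2 ERE-luciferase cells. Read by luminescence.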

[16] = target: Estrogen receptor (Homo sapiens) (UniProt P03372); experiment: qHTS assay to identify small molecule antagonists of the estrogen receptor alpha (ER-alpha) signaling pathway using the BG1 cell line in the presence of 0.1 nM 17-beta-estradiol (AID 1259244); further: nearly all actives have a fitted effect of over 50% in size
Method in brief: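 Seeding of stripped-serum-adapted VM7Luc4E2 cells, 24 h attachment, compound transfer, then 0.1 nM final 17beta-estradiol; after 22 h incubation, ONE-Glo reagent and luminescence reading.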

[17] = target: Estrogen receptor beta (Homo sapiens) (UniProt Q92731); experiment: qHTS assay to identify small molecule antagonists of the estrogen receptor beta (ER-beta) signaling pathway (AID 1259378; active means well fitted inhibition curve with a large enough effect in the signal ratio in the repeat runs, not every such curve was filed as active; the % refers to the signal ratio; further: potency means the concentration at half of the fitted maximal effect)
Method in brief: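 Antagonist mode: compounds added to beta-lactamase reporter HEK293T ER-beta-UAS cells stimulated with E2 (1nM final), 16 hr at 37C. LiveBLAzer B/G FRET substrate, 2 hours room temperature, fluorescence read-out.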

[18] = qHTS assay to identify small molecule phospholipidosis (PLD) inducers (AID 1259344; active means well fitted curve in the direction sought with a large enough effect; an effect the other way counts as inactive or inconclusive)
Method in brief: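 Phospholipid accumulation was scored by imaging: fixed, Hoechst-counterstained HepG2 cells stained with LipidTOX Red after 24 h compound exposure at 37 C. Read-outs were pit count and pit intensity per well or per cell, with amiodarone and DMSO controls.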

[19] = target: Androgen receptor (Homo sapiens) (UniProt P10275); experiment: qHTS assay to identify small molecule agonists of the androgen receptor (AR) signaling pathway in the presence of an antagonist (AID 1259381; calls by dose curve; further: nearly all actives have a fitted effect of over 15% in size)
Method in brief: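 AR antagonist background: nilutamide 3.0uM final. Cell line: MDA-kb2, MMTV-driven luciferase, responsive to both AR and GR. Exposure 16hr, 37C, no CO2; ONE-Glo luminescence.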
On the % scale 0 is the no-effect control and ±100 the full control effect.

Chain of Estrogen receptor (Homo sapiens) (P03372 whole entry, looked up): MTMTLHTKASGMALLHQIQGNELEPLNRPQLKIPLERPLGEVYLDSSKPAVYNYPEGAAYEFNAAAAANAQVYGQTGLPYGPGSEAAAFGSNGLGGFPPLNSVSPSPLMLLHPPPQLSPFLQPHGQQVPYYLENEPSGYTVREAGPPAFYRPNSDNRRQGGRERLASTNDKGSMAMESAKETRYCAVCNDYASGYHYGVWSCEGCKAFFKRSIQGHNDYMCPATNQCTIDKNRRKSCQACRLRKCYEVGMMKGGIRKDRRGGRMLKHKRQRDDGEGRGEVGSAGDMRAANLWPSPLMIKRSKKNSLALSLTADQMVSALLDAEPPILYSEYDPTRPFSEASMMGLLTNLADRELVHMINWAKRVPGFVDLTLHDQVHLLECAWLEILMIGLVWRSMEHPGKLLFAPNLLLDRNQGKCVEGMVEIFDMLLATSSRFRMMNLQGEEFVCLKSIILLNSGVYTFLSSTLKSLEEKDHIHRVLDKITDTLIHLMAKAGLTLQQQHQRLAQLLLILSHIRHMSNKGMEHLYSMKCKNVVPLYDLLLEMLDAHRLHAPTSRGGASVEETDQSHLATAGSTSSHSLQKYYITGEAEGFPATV
Chain of Estrogen receptor beta (Homo sapiens) (Q92731 whole entry, looked up): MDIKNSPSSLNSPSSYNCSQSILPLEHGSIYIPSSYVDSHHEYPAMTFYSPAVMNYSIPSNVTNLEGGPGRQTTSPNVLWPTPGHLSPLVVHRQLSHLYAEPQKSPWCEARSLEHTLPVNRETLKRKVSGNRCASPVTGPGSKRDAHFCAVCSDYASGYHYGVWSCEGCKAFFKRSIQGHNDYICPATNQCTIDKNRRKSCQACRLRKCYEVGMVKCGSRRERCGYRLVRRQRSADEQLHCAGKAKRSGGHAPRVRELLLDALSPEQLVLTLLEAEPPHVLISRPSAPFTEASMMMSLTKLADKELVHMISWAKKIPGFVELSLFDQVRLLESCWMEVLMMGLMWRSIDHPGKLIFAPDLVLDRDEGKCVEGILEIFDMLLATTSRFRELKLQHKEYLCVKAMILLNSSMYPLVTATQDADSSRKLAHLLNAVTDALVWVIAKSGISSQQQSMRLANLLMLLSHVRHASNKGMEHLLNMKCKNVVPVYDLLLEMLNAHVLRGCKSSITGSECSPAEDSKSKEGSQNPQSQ
Chain of Thyrotropin receptor (Homo sapiens) (P16473 whole entry, looked up): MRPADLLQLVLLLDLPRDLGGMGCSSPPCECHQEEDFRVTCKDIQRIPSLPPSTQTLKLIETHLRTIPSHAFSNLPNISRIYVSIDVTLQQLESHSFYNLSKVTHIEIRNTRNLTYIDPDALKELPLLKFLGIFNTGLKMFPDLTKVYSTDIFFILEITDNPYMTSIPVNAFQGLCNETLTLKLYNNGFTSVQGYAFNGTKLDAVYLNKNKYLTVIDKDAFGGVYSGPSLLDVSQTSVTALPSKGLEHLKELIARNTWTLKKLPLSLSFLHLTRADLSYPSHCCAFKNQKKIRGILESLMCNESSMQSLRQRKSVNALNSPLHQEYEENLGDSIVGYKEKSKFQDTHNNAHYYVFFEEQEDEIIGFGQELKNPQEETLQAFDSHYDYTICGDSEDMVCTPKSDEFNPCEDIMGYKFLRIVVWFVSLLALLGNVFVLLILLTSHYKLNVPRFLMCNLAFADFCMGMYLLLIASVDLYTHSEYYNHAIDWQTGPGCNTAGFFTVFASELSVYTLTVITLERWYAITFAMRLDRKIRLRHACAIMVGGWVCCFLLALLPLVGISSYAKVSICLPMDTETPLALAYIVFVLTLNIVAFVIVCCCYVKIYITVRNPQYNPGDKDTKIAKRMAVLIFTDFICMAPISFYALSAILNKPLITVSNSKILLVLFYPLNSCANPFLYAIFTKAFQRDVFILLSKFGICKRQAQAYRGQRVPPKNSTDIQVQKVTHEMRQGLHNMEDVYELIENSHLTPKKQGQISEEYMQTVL
Chain of Androgen receptor (Homo sapiens) (P10275 whole entry, looked up): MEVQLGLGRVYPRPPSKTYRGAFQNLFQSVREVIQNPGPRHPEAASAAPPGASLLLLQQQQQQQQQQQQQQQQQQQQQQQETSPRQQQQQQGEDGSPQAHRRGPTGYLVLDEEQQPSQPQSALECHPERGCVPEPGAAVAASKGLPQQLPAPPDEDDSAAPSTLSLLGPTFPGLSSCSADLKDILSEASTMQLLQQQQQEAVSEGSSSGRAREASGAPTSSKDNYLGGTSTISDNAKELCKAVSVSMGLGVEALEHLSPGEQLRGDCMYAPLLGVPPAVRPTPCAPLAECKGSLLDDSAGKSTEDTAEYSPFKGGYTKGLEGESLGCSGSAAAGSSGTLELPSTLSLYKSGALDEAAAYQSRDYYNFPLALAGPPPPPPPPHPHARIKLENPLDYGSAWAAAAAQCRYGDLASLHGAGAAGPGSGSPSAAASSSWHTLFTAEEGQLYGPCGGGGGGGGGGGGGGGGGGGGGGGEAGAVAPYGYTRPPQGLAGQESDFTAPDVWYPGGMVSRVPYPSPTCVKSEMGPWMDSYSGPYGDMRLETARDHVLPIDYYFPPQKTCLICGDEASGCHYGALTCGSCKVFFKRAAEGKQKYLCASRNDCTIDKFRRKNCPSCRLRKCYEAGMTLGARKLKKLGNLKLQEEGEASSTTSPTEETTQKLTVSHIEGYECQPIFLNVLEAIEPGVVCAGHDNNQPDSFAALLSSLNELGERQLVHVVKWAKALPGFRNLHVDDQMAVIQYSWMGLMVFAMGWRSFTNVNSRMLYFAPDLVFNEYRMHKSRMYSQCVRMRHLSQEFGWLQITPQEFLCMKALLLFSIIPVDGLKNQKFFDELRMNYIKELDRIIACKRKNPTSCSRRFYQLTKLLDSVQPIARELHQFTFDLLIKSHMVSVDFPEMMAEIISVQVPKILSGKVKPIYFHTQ

CCC(=O)C(=O)CC
inactive: Potency [1] | Potency [2] | Potency [3] | Potency [4] | Potency [5] | Potency [6] | Potency [7] | Potency [8] | Potency [9] | Potency [10] | outcome [11] | Potency [12] | Potency [13]

CCCCCC(C)OC(=O)COc1ccc(Cl)c2cccnc12 (stereo not drawn)
inactive: Potency [1] | Potency [2] | Potency [3] | Potency [4] | Potency [5] | Potency [6] | Potency [8] | Potency [10] | outcome [11] | Potency [12] | Potency [13]
active: Potency [7] 54.5 µM | Potency [9] 54.5 µM

CCCNCCC
inactive: Potency [1] | Potency [2] | Potency [3] | Potency [4] | Potency [5] | Potency [6] | Potency [7] | Potency [14] | Potency [8] | Potency [10] | outcome [11] | Potency [12] | Potency [13]

CCC(C)n1ncn(-c2ccc(N3CCN(c4ccc(OC[C@H]5CO[C@](Cn6cncn6)(c6ccc(Cl)cc6Cl)O5)cc4)CC3)cc2)c1=O (stereo partly drawn)
inactive: Potency [1] | Potency [2] | Potency [3] | Potency [4] | Potency [5] | Potency [10] | Potency [15] | outcome [11] | Potency [12] | Potency [13]

CCN(CCN)c1cccc(C)c1
active: Potency [7] 7.77 µM
inactive: Potency [1] | Potency [16] | Potency [3] | Potency [4] | Potency [5] | Potency [6] | Potency [8] | outcome [11] | Potency [12] | Potency [13]

CC(C)CCOC(=O)/C=C/c1ccccc1
inactive: Potency [1] | Potency [16] | Potency [3] | Potency [4] | Potency [5] | Potency [6] | Potency [8] | Potency [10] | Potency [15] | outcome [11]

OCC(F)(F)F
inactive: Potency [1] | Potency [2] | Potency [3] | Potency [4] | Potency [5] | Potency [6] | Potency [14] | Potency [17] | Potency [9] | Potency [10] | outcome [11] | Potency [12] | Potency [13]

Cc1cc(C(C#N)c2ccc(Cl)cc2)c(Cl)cc1NC(=O)c1cc(I)cc(I)c1O (stereo not drawn)
active: Potency [9] 11.9 µM | Potency [10] 23.7 µM
inactive: Potency [1] | Potency [18] | Potency [3] | Potency [4] | Potency [5] | Potency [6] | Potency [14] | Potency [15]

CCCCCCCCCCCCOC(=O)c1ccc(O)cc1
inactive: Potency [1] | Potency [2] | Potency [3] | Potency [4] | Potency [5] | Potency [6] | Potency [7] | Potency [14] | Potency [8] | Potency [9] | outcome [19] | Potency [10] | Potency [13]

Oc1ccccc1O
874 nM (active) and inactive: Potency [7]
inactive: Potency [1] | Potency [2] | Potency [3] | Potency [17] | Potency [8] | Potency [10] | outcome [11] | Potency [12] | Potency [13]
active: Potency [4] 9.81 µM and 15.4 µM | Potency [5] 6.19 µM and 15.4 µM | Potency [14] 22 µM and 24.3 µM

c1ccc(C(O[C@@H]2CCCN(CCc3ccc4c(c3)OCO4)C2)c2ccccc2)cc1
inactive: Potency [1] | Potency [2] | Potency [3] | Potency [4] | Potency [5] | Potency [14] | Potency [10] | Potency [15] | outcome [11] | Potency [12]
active: Potency [17] 48.6 µM

CC(C)(C)c1ccc(C(O)CCCN2CCC(C(O)(c3ccccc3)c3ccccc3)CC2)cc1 (stereo not drawn)
active: Potency [1] 16.8 µM | Potency [4] 26.6 µM | Potency [8] 23.7 µM
inactive: Potency [18] | Potency [2] | Potency [5] | Potency [6] | Potency [10] | Potency [15] | outcome [11] | Potency [13]

Oc1cc(Cl)cc(Cl)c1Cl
inactive: Potency [1] | Potency [2] | Potency [3] | Potency [4] | Potency [5] | Potency [14] | Potency [10] | outcome [11] | Potency [12]
active: Potency [7] 31.4 µM

C=CCCC(=O)/C=C/C1C(C)=CCCC1(C)C (stereo not drawn)
inactive: Potency [1] | Potency [2] | Potency [3] | Potency [4] | Potency [5] | Potency [6] | Potency [7] | Potency [14] | Potency [17] | Potency [8] | Potency [9] | Potency [10] | Potency [13]

C[C@@H](O)[C@H](N)C(=O)O
inactive: viability change, negative = cytotoxic [1] 0.742% [at 19 µM] | Potency [18] | activity change, negative = inhibition [2] -3.34% [at 19 µM] | activity change, negative = cytotoxicity [3] -2.68% [at 19 µM] | viability change, negative = cytotoxic [4] 6.05% [at 19 µM] | viability change, negative = cytotoxic [5] 3.97% [at 19 µM] | activity change [6] 0.344% [at 18.9 µM, stronger effect = higher value] | activity change, negative = cytotoxicity [8] -0.428% [at 19 µM] | activity change, negative = cytotoxicity [10] 0.119% [at 19 µM] | activity change, negative = cytotoxicity [13] 2.14% [at 19 µM]

O=C1CCc2ccc(OCCCCN3CCN(c4cccc(Cl)c4Cl)CC3)cc2N1
inactive: Potency [18] | Potency [2] | Potency [3] | Potency [5] | outcome [11] | Potency [12]
active: Potency [1] 29.8 µM | Potency [7] 11.9 µM | Potency [9] 10.6 µM | Potency [10] 33.5 µM | Potency [13] 29.8 µM

COC(=O)C1=C(C)NC(C)=C(C(=O)OCCN2CCN(C(c3ccccc3)c3ccccc3)CC2)C1c1cccc([N+](=O)[O-])c1 (stereo not drawn)
inactive: Potency [1] | Potency [18] | Potency [2] | Potency [3] | Potency [4] | Potency [5] | Potency [6] | Potency [14] | Potency [9] | Potency [10] | Potency [15] | outcome [11] | Potency [13]
